Compound activity (PubChem)
Sampled rows, rich in hits. Any-hit rate of the full collection: about 1.1%.
PrPC surface inh – inhibitors of human cell surface prion protein PrPC. TR-FRET read-out. P04156. inhibition, % at 13.8 µM. hit rate 0.43% among 370,000; in the data active = inhibition above about 24%; also: 0% = median of the test wells and 100% = reference compound wells
BJeLR lethal – kills HRASV12-expressing BJeLR cells; inhibition, % (test concentration not listed); hit rate 0.17% among 300,000; BJeLR (HRASV12) viability, CellTiter-Glo ATP luminescence, 48 h; in the data active = inhibition above about 50%
MazF activator – MazEF (E. coli) toxin RNase activation | P0AE70 | FAM/BHQ RNA-DNA oligo cleavage fluorescence, 5 h | activation, % at 20 µM | hit rate 0.32% among 350,000 | AID 504720; in the data active = activation above about 50%
PrP 5UTR inh – inhibition of PrP 5' UTR reporter expression | cell-based PrP 5' UTR mRNA reporter, plate reader | inhibition, % (test concentration not listed) | hit rate 0.35% among 340,000 | AID 488862; in the data active = inhibition above about 52%; also: 0 = median of the neutral control wells
PrPC TRFRET cf – confirmation of inhibitors of cell surface human prion protein. shares compounds with PrPC surface inh. hit rate 65% among 1,500. cell surface PrPC level, TR-FRET. AID 743200. inhibition, % at 13.8 µM; in the data active = inhibition above about 25%
LD9 cytotox – kills or reduces viability of LD9 cells in PrPc counter-screen. hit rate 29% among 1,500. inhibition, % at 13.8 µM. shares compounds with PrPC surface inh. LD9 cells cytotoxicity, luminescence viability. AID 743201; in the data active = inhibition above about 9.5%
Starred values were filed as active, the others as inactive; / = no result given.

SMILES	PrPC surface inh	BJeLR lethal	MazF activator	PrP 5UTR inh	PrPC TRFRET cf	LD9 cytotox
Brc1ccc(-c2ccc3c(n2)CCCN3Cc2ccccn2)cc1	-4.2	/	/	/	/	/
COC(=O)C(C)Oc1ccc(Cc2ncc(C(F)(F)F)cc2Cl)cc1 (stereo not drawn)	62.1*	-3.2	-1.4	-33.5	0.1	-10.7
CNC(=O)C(NC(=O)CNC(=O)c1ccc(Cl)cc1)C(C)(C)C (stereo not drawn)	11.2	-4.4	3.5	-23.5	/	/
CC(C)OC(=O)CSc1nc(Cc2ccccc2)nc2ccccc12	59.6*	6.0	-8.9	-18.6	87.5*	3.0
CC1CCCCN1CCCNC(=O)c1ccc(Br)cc1 (stereo not drawn)	-3.9	-9.0	-3.8	-8.3	/	/
O=C(N/N=C/c1ccc(O)cc1)c1[nH]c2ccc(Br)cc2c1-c1ccccc1	8.4	7.6	24.2	39.2	/	/
COc1ccc(NS(=O)(=O)c2ccc(-c3cnc(C4CC4)o3)cc2)cc1OC	31.6*	35.3	0.1	-30.9	21.3	23.0*
CC(C)(C)C(=O)c1cnc(Nc2ccccc2Cl)s1	27.7*	-2.2	-1.4	-36.1	36.1*	1.4
CC1=Nc2cc(C(=O)NCC3CCCO3)ccc2Sc2ccc(C)cc21 (stereo not drawn)	10.5	26.6	-11.1	-34.6	/	/
Cc1ccc(C(=O)Nc2nc(COc3ccccc3)cs2)s1	30.0*	12.2	2.0	-18.2	22.2	5.9
COc1ccc(C(=O)Nc2nc3c(s2)CCCC3)cc1S(=O)(=O)N1CCCc2ccccc21	28.1*	20.8	-5.5	5.0	24.0	5.5
C=CCNc1cccc2c1S(=O)(=O)N[C@H](Cc1ccccc1)CO2	1.8	/	/	/	/	/
CS(=O)(=O)c1cccc(OCCCN2CCC(C(O)(c3ccccc3)c3ccccc3)CC2)c1	-8.9	/	/	/	/	/
NS(=O)(=O)c1ccc(NC(=O)CSc2nc3ccccc3c(=O)n2-c2ccc(Br)cc2)cc1	33.6*	/	/	/	20.2	-1.5
Cc1ccc(Cl)cc1NC(=O)C1CC(=O)Nc2ncnn21 (stereo not drawn)	6.1	-4.2	1.5	-16.4	/	/
Cc1ccc2c(c1)sc(=NC(=O)C1CC1)n2C	-7.9	-0.2	-8.5	-47.7	/	/
CCOC(=O)CSc1nc(Cc2ccccc2)nc2ccccc12	64.4*	7.0	-9.5	-10.8	88.9*	-0.6
COc1ccc(-c2nnc(-c3ccc(Br)o3)o2)cc1OC	59.7*	-12.9	-5.0	-24.9	75.7*	-3.2
Cc1ccnc(NC(=O)Cc2ccc(-c3ccccc3)cc2)c1	34.8*	9.7	-14.2	-37.5	40.9*	7.6
O=C(Nc1ccc(Br)cc1)Nc1ccccc1F	23.0	2.6	4.5	-100.2	/	/
CN(C(=O)COC(=O)c1ccccc1Nc1ccccc1)c1c(N)n(Cc2ccccc2)c(=O)[nH]c1=O	29.5*	-2.6	-11.9	-14.4	37.9*	-8.4
CC(=O)Nc1ccc(Nc2nc(C)cc(C)n2)cc1	-4.1	2.4	5.7	-12.4	/	/
O=C(Cc1ccc(NC(=O)C2CCCN(C(=O)c3ccccc3)C2)cc1)Nc1cccc(C(=O)N2CCCCC2)c1 (stereo not drawn)	1.6	/	/	/	/	/
CC(C)C(=O)Nc1ccc(C(=O)Nc2ccc(S(=O)(=O)N3CCOCC3)cc2)cc1	/	-1.1	5.9	-12.1	/	/
Cc1cc(NCCCn2ccnc2)n2nc(C)c(-c3ccc(Cl)cc3)c2n1	44.1*	-3.9	-1.9	/	1.9	9.7*
SMILES	PrPC surface inh	BJeLR lethal	MazF activator	PrP 5UTR inh	PrPC TRFRET cf	LD9 cytotox
Cc1sc(NC(=O)c2sc3nc4c(C)cccc4cc3c2N)c(C#N)c1C	-1.3	0.5	-1.9	-64.2	/	/
Cc1ccc(NC(=O)CCC(=O)N/N=C/c2ccc([N+](=O)[O-])o2)cc1C	-31.2	-3.5	0.7	-2.2	/	/
O=C(CSc1ccc2ccccc2n1)N/N=C/c1ccc(O)cc1	24.9*	-8.8	7.3	-10.3	22.7	1.2
CN(C)c1ccc(Sc2ccc3nc(N)nc(N)c3c2)cc1	32.9*	/	36.9	/	34.9*	15.4*
CCOC(=O)c1c(/N=C/N(C)C)sc(/C=N/Nc2ccccc2)c1-c1ccc(Cl)cc1	25.7*	0.3	-3.4	-14.4	33.5*	-4.9
COc1cc(C(=O)N[C@@H](C)C(=O)N2CCC3(CC2)NCCc2[nH]cnc23)cc(OC)c1OC	24.7*	4.2	13.6	-27.6	5.5	3.7
O=C(OCC#CCSc1nnc(-c2cccc3ccccc23)o1)c1ccccc1	-8.2	/	/	/	/	/
COC(=O)C1CCN(C(=O)c2cc(-c3ccc(Cl)s3)nc3ccccc23)CC1	35.7*	/	2.8	-1.1	33.3*	27.3*
Cc1ccc(-n2[nH]c(=O)c3cccnc32)cc1	-1.2	-12.8	3.9	-12.9	/	/
O=C(O)c1ccc(COc2ccccc2Cl)cc1	0.1	3.0	4.9	-12.7	/	/
CN1CCN(c2nc3c(c(=O)[nH]c(=O)n3C)n2CCCSc2ncccn2)CC1	5.4	6.0	0.8	-18.4	/	/
Cc1ccc(/C=N/Nc2nc3ccccc3[nH]2)s1	27.0*	-4.8	-1.9	-82.7	10.1	5.0
COc1ccc(Cc2c(-c3ccco3)nc3c(C)cc(Br)cn23)c(C)c1	-4.1	/	/	/	/	/
CCC1CCCCN1S(=O)(=O)c1ccc(NC(=O)c2nc(S(C)(=O)=O)ncc2Cl)cc1 (stereo not drawn)	79.0*	-6.7	6.4	-11.5	83.3*	96.9*
COc1ccc(/C=C/C(=O)NCCn2c(C)cc3ccccc32)cc1OC	63.8*	3.4	6.2	-3.4	2.1	6.4
Cc1ccc(Cc2c(-c3ccco3)nc3ccc(Br)cn23)cc1	33.7*	/	/	/	57.4*	-5.4
COc1ccccc1N(C(=O)c1ccncc1)c1nc(-c2ccc([N+](=O)[O-])cc2)cs1	26.1*	-0.4	3.5	-17.6	37.6*	-3.1
CC(=O)Nc1ccc(NC(=O)c2nc(S(=O)(=O)Cc3ccccc3)ncc2Cl)cc1	65.1*	9.8	10.2	-14.8	-5.3	78.2*
CNNC(=S)Nc1cccc(C(F)(F)F)c1	61.8*	0.1	7.5	/	-1.2	-6.0
Cc1cc(Br)cn2c(Cc3ccsc3)c(-c3ccco3)nc12	30.1*	/	/	/	43.5*	-3.2
COc1cc(/C=C/C(=O)NCCn2c(C)cc3ccccc32)cc(OC)c1OC	48.8*	2.0	7.3	-1.8	-3.9	10.2*
CCOc1ccc(-n2nc3c(SCCN4CCCC4)nnc(C)c3c2C)cc1	55.1*	6.2	-1.9	-16.5	73.8*	-2.9
CC(c1cc(F)ccc1O)c1c[nH]c2ccccc12 (stereo not drawn)	-6.5	/	/	/	/	/
CC(C)(C)c1csc(NC(=O)Cn2cnc3ccccc3c2=O)n1	35.5*	0.0	0.5	-4.4	24.9*	1.3
O=C(Nc1ccc(Nc2cccnc2)cc1)c1c[nH]c2ccccc12	-7.7	/	/	/	/	/
COc1ccc(C(=O)Nc2scc(-c3ccc(Cl)cc3Cl)c2C(N)=O)cc1	68.4*	3.3	-4.0	-62.3	33.6*	6.0
COC(=O)C1=C(C)N(Cc2cccc(C(F)(F)F)c2)C(=NCc2ccc3c(c2)OCO3)NC1CCc1ccccc1 (stereo not drawn)	-6.4	/	/	/	/	/
